Hit rate of the full screen: of about 300,000 compounds, about 37,000 (12%) were called active. For the sample, actives were picked, then their nearest neighbours and some compounds at random. Unmarked numbers belong to inactive results. Rule as the data show it: active = max response mostly above about 13% (no sharp cut-off); inactive = mostly below about 14%.

The test can be described thus: Cycloheximide Counterscreen for Small Molecule Inhibitors of Shiga Toxin. Also: read at 38.3 µM for the half of the compounds with a filed dose; 0% is about no effect. The conditions noted are these: cell reporter, cycloheximide protein synthesis inhibition counterscreen; stronger effect = higher value. In general terms: The purpose of a counterscreen is to sort out artefacts and off-target activity.
Regarding `CCn1c(SCc2ccccc2)nc2cc(OC)c(OC)cc2c1=O`, the max response is 0.431%.
The result for `Cc1sc2nc(SCC(N)=O)n(C)c(=O)c2c1C` reads -2.39%; that for `Cc1cc(=O)[nH]c(N/N=C/c2ccc3c(c2)OCCO3)n1`, 38.7%.
For `COc1ccc(C(=O)OCC(=O)Nc2cccc(C(C)=O)c2)cc1OC` the value was 9.48%.
With `O=C(Cn1nc(C(F)(F)F)c2c1CCC2)NCc1ccc(F)cc1`, the max response was 0.318%.
As to `COc1ccc(S(=O)(=O)N2CCC(C(=O)NCc3ccco3)CC2)cc1C`, the max response is -1.76%.
For `COc1ccc(COCC(O)CN2CCC(C(N)=O)CC2)cc1` (stereo not given) the value was -2.46%.
Consider `FC(F)(F)c1cccc(-c2cc3ccccc3nc2N2CCCC2)c1`, for which the max response was 3.78%.
With `Cc1cc(C)n(CC(O)COc2ccc(C(C)(C)C)cc2)n1` (stereo not given), the max response was 10.5%.
Regarding `CC(C)(C)C(=O)CSc1nc2ccccc2o1`, the max response was 34.5% (active).
As for `Cc1ccc(C(NC(=O)N2CCCC2)C(Cl)(Cl)Cl)cc1F` (stereo not given), the max response was 10.7%.
The result for `COC(=O)CSc1nc(C)c2ccc(OC)cc2n1` reads 42.7% (active); that for `CC1CCCCC1NC(=O)CO/N=C/c1ccc(OC(F)F)cc1` (stereo not given), 1.26%.
The result for `Cc1c(C(=O)NCc2ccccc2)cnn1-c1ccccc1` reads 22.7%.
Consider `CC(=O)Nc1cccc(-c2csc(Nc3cccc(C)n3)n2)c1`, for which the max response is 50.7% (active).
For `COc1cc(Cl)c(C)cc1NC(=O)[C@@H]1CCCN1C(=O)c1cccs1` the value was -0.643%.
For `COC(=O)C1(C)NC(c2ccc(C)cc2)C2C(=O)N(c3ccc(F)cc3)C(=O)C21` (stereo not given) the value was 1.36%; for `COc1cccc(NC(=O)CCc2nnc3ccc(N4CCC(C)CC4)nn23)c1`, -5.83%; for `O=C(CSc1cccc2cccnc12)N/N=C/c1cccnc1`, 31.6%.
Turning to `O=C(Nc1cccc(F)c1)NC1CCCCCCC1`, the max response is 52.8% (active).
The result for `CCc1n[nH]c(=S)n1/N=C/c1c[nH]c2ccc(Br)cc12` reads -1.29%.
Regarding `CCN(CC)S(=O)(=O)c1ccc(C(=O)N2CCN(C3=NS(=O)(=O)c4ccccc43)CC2)cc1`, the max response is 7.96%.
For `COc1ccc(NC(=O)C2=CC(c3ccc(OC)c(OC)c3)=NS(=O)(=O)N2C)cc1` the value was -6.05%.
The result for `COc1ccc2nc(SCC(=O)Nc3c(C)cc(C)cc3C)[nH]c2c1` reads -5.11%; that for `O=C(NCCc1ccccc1)C(=O)NCC1OCCN1S(=O)(=O)c1cccs1` (stereo not given), 8.94% (active).
Take `COc1ccc(S(=O)(=O)Nc2cccc3cccnc23)c(N)c1`: the max response is 23.5%.
In the case of `Cc1c(C(=O)Nc2ccccc2)sc2nc3n(c(=O)c12)CCCCC3`, the max response was 36.1% (active).
The result for `CCCCCn1c(=O)c(C(=O)NCc2ccccn2)c(O)c2ccccc21` reads -1.8%; that for `CCC(=O)N1CCN(c2ccccc2NC(=O)COc2cccc(C)c2C)CC1`, -0.942%; that for `COc1ccc(C/C(C)=N/NC(=O)c2cc(C)oc2C)cc1`, 26.5% (active).
`CC(=O)NC(CC(=O)O)c1ccc(F)cc1` (stereo not given): the max response was -1.3%.
Turning to `c1n[nH]c(NCc2ccc3c(c2)OCO3)n1`, the max response is -1.69%.
`CC(C)NS(=O)(=O)c1ccc(NC(=O)C2CCCCC2)cc1`: the max response is -0.865%.
In the case of `N/C(=N\OC(=O)Nc1ccc(Cl)c(Cl)c1)c1ncc(C(F)(F)F)cc1Cl`, the max response was -4.62%.
The result for `COc1ccc(/C=C/C(=O)c2ccc(NS(=O)(=O)c3ccc(C)cc3)cc2)cc1O` reads -1.98%; that for `CCC(C)[C@@H](N)C(=O)O` (stereo not given in full), -4.08%.
For `CC1CN(C(=S)Nc2ccc(Br)cc2Cl)CC(C)O1` (stereo not given) the value was 0.924%; for `Fc1ccc(-c2nnc(CSc3nnc(-c4ccc5c(c4)OCO5)o3)o2)cc1`, 26% (active).
For `COC(=O)Cc1ccc(NC(=S)NCc2ccco2)cc1` the value was 10.2%.
On to `Cc1ccc(/C=N/NC(=O)COc2ccccc2-c2ccccc2)cc1`, for which the max response is -1.02%.
For `CCOC(=O)N1CCN(S(=O)(=O)c2ccc(Br)cc2)CC1` the value was -0.649%; for `O=C(COC(=O)CCCNC(=O)c1ccc(Cl)cc1)Nc1cc(Cl)ccc1Cl`, -0.294%; for `CCCCOc1ccc(C(=O)NCc2ccco2)cc1`, 27.4% (active).
On to `Cc1cc(-c2nnc(SCC(=O)Nc3ccc(F)cc3)n2N)n[nH]1`, for which the max response was 0.984%.
For `CN(C)/C=C(/C(=O)c1ccc(F)cc1)S(=O)(=O)c1ccc(F)cc1` the value was 27.7% (active); for `COc1ccc(N2CC(C(=O)NCCS(=O)(=O)N3CCN(c4ccccc4)CC3)CC2=O)cc1` (stereo not given), 5.23%.
As for `Cn1nc(-c2ccccc2)c(CSc2cccc(Cl)c2)c1Cl`, the max response is -2.67%.
For `O=C(Nn1cnc2ccccc2c1=O)c1ccccc1` the value was 18%.
The result for `Cc1ccc(S(=O)(=O)N2CCC3(CC2)OCCO3)c(C)c1` reads -3.35%.
For `Cc1ccc(NC(=S)NCc2ccccc2Cl)c(C)c1` the value was 10.7%; for `O=C(NCc1nnc(SCC(=O)N2CCCCCC2)o1)c1ccc(F)cc1`, -0.334%; for `CC(NC(=O)COc1ccccc1)C(=O)NC1=NCCS1` (stereo not given), 4.07%.
With `COc1ccccc1NC(=O)CCC(=O)N1CC(C)Oc2ccc(C)cc21` (stereo not given), the max response is -2.59%.
On to `COc1ccc2c(c1)C(=C(C#N)C#N)C(=O)N2CCc1ccccc1`, for which the max response was 13.7% (active).
For `Cc1nc2ccc(S(=O)(=O)N(C)CC(=O)NC(C)c3ccccc3)cc2s1` (stereo not given), the max response is -0.483%.
Regarding `Cc1cnc(NC(=O)CSc2c(Cl)cccc2Cl)s1`, the max response is 5.96%.
For the compound `CCCc1cc(-c2n[nH]c(=S)n2CC)c2ccccc2n1`, the max response was -5.71%.
For `O=C(c1ccco1)N1CCN(C(=S)Nc2cc(F)cc(F)c2)CC1` the value was -0.627%; for `O=C(NCCc1ccccc1)C1CCN(S(=O)(=O)c2ccc(Br)s2)CC1`, 11.9% (active).
For `O=C(CCC(=O)NNc1nc2ccccc2c2nc(-c3ccccc3)nn12)NCCCN1CCCC1=O` the value was 10.3%.
As to `c1ccc(-c2cn3c(n2)CCc2ccc4cccnc4c2-3)cc1`, the max response is 11.1%.
For `C=CCn1c(SCC(N)=O)nnc1-c1cc2c(s1)CCC(CC)C2` (stereo not given) the value was 29.3% (active); for `CCOC(=O)C(=CNNc1ccsc1C(=O)OC)C(=O)OCC`, 12.1%; for `Cc1cccnc1NC(=O)c1cccc(S(=O)(=O)N2CCN(c3ccc(F)cc3)CC2)c1`, -1.47%.
The result for `COCCNc1ncnc2c1nc1n2CCCC1` reads -3.81%; that for `CC(=O)Nc1ccc(S(=O)(=O)N(C)CC(=O)NCCC2=CCCCC2)cc1`, 8.71%; that for `CCOC(=O)N1CCN(CC(=O)Nc2cc(C)nn2-c2nc3ccccc3s2)CC1`, 2.1%.
On to `COc1ccc(/C=C2\SC(=O)N(CCC(=O)NCCCn3ccnc3)C2=O)cc1`, for which the max response was 18.8% (active).
On to `Cc1ccc(C(C[N+](=O)[O-])c2c(C)cc3ccccn23)cc1` (stereo not given), for which the max response was -2.05%.
Turning to `Cc1cc2ccccn2c1C(=O)c1cccc(S(=O)(=O)N2CCOCC2)c1`, the max response was -0.598%.
For `COc1ccccc1CCNS(=O)(=O)c1cc2c3c(c1)C(C)C(=O)N3CCC2` (stereo not given) the value was 4.12%; for `CNC(=O)NCCN1CCCC1=O`, -5.85%.
With `CC(=O)Nc1ccc(S(=O)(=O)N2CCN(CCCOc3cc(C)ccc3C)CC2)cc1`, the max response was -1.97%.
The result for `COc1ccc(CNc2nccs2)cc1` reads 15.6% (active).
Regarding `COc1ccccc1N1CC(C(=O)Nc2nnc(SCC(=O)NC(C)C)s2)CC1=O` (stereo not given), the max response was -0.494%.
The result for `O=c1[nH]c(N2CCOCC2)nc2ccccc12` reads -4.42%.
The result for `CCc1nccn1CCC(=O)N1CCCC(N2CCN(c3ccccc3F)CC2)C1` (stereo not given) reads 15.2%; that for `Cc1ccc2c(c1)NCC(C(=O)NC1CCC(C)CC1)O2` (stereo not given), 41.1% (active); that for `CN1CCN(Cc2ccc(OC(F)(F)F)cc2)CC1`, -2.95%.
Consider `O=C(Nc1ccc(S(=O)(=O)Nc2ncccn2)cc1)C12CC3CC(CC(C3)C1)C2`, for which the max response was 1.99%.
The result for `CCC(C)[C@H](NC(=O)N1CCn2c1nc1ccccc12)C(=O)NCc1ccc(OC)cc1` (stereo not given in full) reads 7.87%.
For the compound `CCSc1nnc(NC(=O)Cc2ccccc2OC)s1`, the max response is 7.43%.
Take `CCOC(=O)C1=C(C)NC(=S)NC1c1cccs1` (stereo not given): the max response was -2.57%.
The result for `Cc1ccc(C(=O)Cn2cccn2)cc1` reads 6.54%; that for `COc1cccc(C(=O)NC(=O)Nc2nc(C)cc(C(F)(F)F)n2)c1`, -1.67%; that for `COC(=O)c1ccc(/C=N/N2C(C)CCCC2C)cc1` (stereo not given), 32.3% (active).
For `Cc1cccc(NC(=O)CCn2c(=O)oc3ccccc32)c1` the value was -4.29%; for `CCOCCc1nn2c(=O)cc(CSCC(=O)Nc3cccc(C)c3C)nc2s1`, -4.2%.
For the compound `COc1cccc(NC(=O)CN(C)CC(=O)Nc2ccc3c(c2)CCC3)c1`, the max response was 4.53%.
The result for `CC(C)c1ccc(/C=C/C(=O)NNC(=O)c2cccnc2)cc1` reads 10.9%.
With `Cc1nnc(SCC(=O)Nc2cccc(N)c2)n1-c1ccccc1`, the max response was -3.71%.
The result for `Cc1c(C2=CCN(S(=O)(=O)c3ccc(Cl)cc3)CC2)c2ccccc2n1C` reads -3.88%; that for `O=C1c2ccccc2NC(c2ccc(-c3cccc(Cl)c3)o2)N1O` (stereo not given), 38.7% (active).
For `CSc1cccc(NC(=O)CN2C(=O)COc3ccc(S(=O)(=O)N4CCOCC4)cc32)c1` the value was -0.43%.
Take `Cc1ccc(NC(=O)CCC(=O)c2ccc(Br)cc2)cc1`: the max response was -1.06%.
